uPA surface inh: cell surface uPA generation inhibition; cell surface uPA generation assay, qHTS; Potency, µM (top dose mostly 38.3 µM), for the others: at the top dose activity change, negative = inhibition, usual class: inhibitors; 0.31% of 330,000 active; AID 540303; active means well fitted inhibition curve with a large enough effect; inconclusive means small, poorly fitted or top-dose-only effect; inactive means no such curve, though single readings can be large or run the other way; tested in mouse RAW 264.7 cells; further: potency means the concentration at half of the fitted maximal effect; nearly all actives have a fitted effect of over 55% in size
HT1080-NT tox: kills 2HG-producing HT-1080-NT fibrosarcoma cells | HT-1080-NT fibrosarcoma viability, CellTiter-Glo ATP luminescence, 48 h | Potency, µM (highest dose often 46.1 µM), without a hit: top-dose activity, negative = less viability, actives largely listed as cytotoxic | 1.6% of 360,000 active | AID 686970;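 further: NT is the 2HG producing partner of a matched IDH1 knockdown line; potency means the concentration at half of the fitted maximal effect; 0% = DMSO-treated cells and -100% = media-only wells without cells; nearly all actives have a fitted effect of over 55% in size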
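Toxicity toward the 2HG-producing NT line was scored as %Activity, normalised to DMSO and no-cell wells, from CellTiter-Glo luminescence after 48 hours' treatment.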
IL-1B inflam inh: inhibitors of inflammasome signaling (IL-1 beta secretion) | THP-1 LPS/ATP IL-1B secretion, AlphaLISA, 16 h; stronger effect = lower value | activity change, % at 57.5 µM | 4.7% of 360,000 active | AID 743279; in the data active means activity change below about -50%; inconclusive means mostly about -30% to -49%
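THP-1 cells pretreated 1 hr with compounds (up to 57.5 uM final), then stimulated with LPS (250 ng/mL final) plus ATP (1.25 mM final); secreted IL-1B measured by AlphaLISA after 16 hr, decreased signal indicating inhibition.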
HT1080 IDH1KD tx: kills HT-1080 cells with IDH1 knockdown; HT-1080 IDH1 knockdown viability, ATP luminescence, 48 h; Potency, µM (series often up to 46.1 µM), inactives show top-dose activity, negative = toxicity, hits mostly cytotoxic; 2% of 360,000 active; AID 686971;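 further: potency means the concentration at half of the fitted maximal effect; 0% = DMSO wells and -100% = cell-free medium wells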
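Luminescent ATP read-out (CellTiter-Glo, 10 min at room temperature) after 48 h compound exposure at 37 °C gave viability of IDH1-knockdown HT-1080 cells. Activity was normalised to DMSO and cell-free wells, then fitted as concentration-response curves.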
DT40 TDP1 no CPT: qHTS for Inhibitors of human tyrosyl-DNA phosphodiesterase 1 (TDP1): qHTS in cells in absence of CPT | Potency, µM (series often up to 46.2 µM), for inactives: at the top dose activity change, negative = growth inhibition, usual class: inhibitors | 15% of 420,000 active | DT40 Tdp1-/- hTDP1 cells, no CPT, ATP luminescence, 48 h; further: potency means the concentration at half of the fitted maximal effect; nearly all actives have a fitted effect of over 55% in size
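Luminescent ATP content (CellTiter-Glo) served as the growth readout. Knockout chicken DT40 cells expressing human TDP1 were exposed to compounds without camptothecin for a minimum 48 hr at 37 °C.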
DT40 TDP1 CPT: growth inhibition of DT40 Tdp1-/-;hTDP1 cells with camptothecin (screen for TDP1 inhibitors); chicken DT40 Tdp1-/-;hTDP1 cells + 20 nM CPT, ATP luminescence, 48 h; Potency, µM (highest dose often 46.2 µM), without a hit: at the highest dose activity change, negative = growth inhibition, hits mostly inhibitors; 12% of 420,000 active; AID 686979; further: potency means the concentration at half of the fitted maximal effect; nearly all actives have a fitted effect of over 55% in size
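Chicken DT40 Tdp1-/- cells stably complemented with human TDP1 were seeded at 400 cells/well in medium containing 20 nM camptothecin, exposed to pin-transferred compounds, and grown at 37 °C for at least 48 hr. Viability was read as ATP luminescence.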
Active calls of the source: *; i = inactive; ? = inconclusive; . = no result shown; [ ] = remark or other dose. Hits are enriched below; roughly 19% of the tested compounds scored in any of these assays. Unless noted, the call rests on the fitted dose curve; in most records, active means well fitted curve in the direction sought with a large enough effect; inconclusive means small, poorly fitted or top-dose-only effect, or another doubt; inactive means no such curve, though single readings can be large; an effect the other way counts as inactive or inconclusive. Unless noted, on the % scale 0 is the no-effect control and ±100 the full control effect.

SMILES | uPA surface inh | HT1080-NT tox | IL-1B inflam inh | HT1080 IDH1KD tx | DT40 TDP1 no CPT | DT40 TDP1 CPT
CCOC(=O)C1CCCN(C(=O)c2cc(COc3ccc(C)nc3)on2)C1 (stereo not given) | -1% | -10% | i | -9% | ? | ?
CC(Nc1nc(-c2ccc(F)cc2)cs1)c1nc2cc(C(F)(F)F)ccc2n1CCCO (stereo not given) | -8% | -28% | -29 | -15% | 16µM* | ?
CN(CC(=O)Nc1cccc(F)c1)CC(=O)Nc1cccc(S(=O)(=O)N2CCCCC2)c1 | -5% | -15% | -23 | -13% | 21µM* | ?
Cc1sc(NC(=O)CN(Cc2ccc(F)cc2)C(=O)C(C)(C)C)c(C(N)=O)c1C | 2% | -1% | 25 | -10% | 8.2µM* | 13µM*
C1=Nc2c(NCc3ccccc3)ncnc2Oc2ccccc21 | 1% | -3% | -23 | ? | 1µM* | 3.7µM*
CC1CCN(c2nc3ccccc3nc2C(F)(F)F)CC1 | . | . | . | . | -9% | -17%
O=C(O)c1ccc(NC(=O)c2ccccc2NC(=O)c2cccc(F)c2)cc1 | -4% | 3% | -2 | -8% | 4% | 25%
COc1cccc(/C=C2\SC(=S)N(CCCC(=O)Nc3cc(C)on3)C2=O)c1 | 2% | -1% | -13 | 4% | -6% | -27%
Fc1ccc(Nc2ncnc3sc4c(c23)CCC4)cc1 | 13% | -4% | 0 | -12% | ? | ?
Cc1ccc(S(=O)(=O)N2CCC(=O)N(C(COCc3cccc(C)c3)C(C)C)CC2)cc1 (stereo not given) | 7% | 0% | 11 | -12% | ? | ?
Cc1cc(Br)ccc1NC(=O)CSCc1c(C)noc1C | -2% | 5% | -8 | 14% | -27% | ?
COc1ccc(OC)c(NC(=O)Cc2coc3ccc4ccccc4c23)c1 | 9% | -27% | 32 | -21% | 13µM* | ?
COc1ccc2c(c1)OC(C)CN(CCC(=O)NCC1OCCc3ccccc31)C2 (stereo not given) | . | . | . | . | -9% | 12%[9.04 µM]
O=C(Nc1ccccc1)c1cc(C2CCCN(C(=O)C/C=C/c3ccccc3)C2)on1 (stereo not given) | . | -26% | -3 | -10% | 21µM* | ?
Cc1ccc(C2=CC(=O)C[C@H](c3ccc(Cl)cc3)C2)cc1 | 14% | 3% | 18 | 8% | ? | 23µM*
Cc1cc(-c2ccc(S(=O)(=O)Nc3ccc(Br)c(C)c3)s2)on1 | . | . | . | . | 15µM* | 23µM*
O=C(O)c1cccc(Cn2c(Cl)c(/C=N/Nc3ccccc3)sc2=O)c1 | 0% | ? | 0 | 5.8µM* | 11% | ?
O=C(NCCc1c[nH]c2ccccc12)C1CCC(=O)N(CCc2cccc(F)c2)C1 (stereo not given) | -4% | -2% | 21 | -2% | 8.2µM* | ?
CCOC(=O)c1c(C)nc2c3ccccc3ccn12 | -8% | -18% | 1 | -18% | -20% | ?
CC(=O)c1ccc(OCC(=O)Nc2ccc3c(c2)OCO3)cc1 | . | -24% | ? | -21% | ? | -10%
O=C(Nc1ccc(Cl)cc1)Nc1nnc(CSCc2ccccc2Cl)s1 | 1% | 4% | 11 | 0% | 12µM* | 16µM*
CCN(CC)c1ccc(S(=O)(=O)N2CCOCC2)cc1NC(=O)CNCc1cccc(Cl)c1 | 7% | 3%[9.24 µM] | -6 | -15% | 15µM* | 18µM*
CCSc1ccc(-c2cc(NC=O)c3ncc(-c4cc(OC)c(OC)c(OC)c4)n3c2)cc1 | . | ? | 110 | -23% | ? | ?
Cc1ccc(NC(=O)CN2C(=O)CCc3cc(S(=O)(=O)N4CCCCC4)ccc32)cc1C | . | . | . | . | 21µM* | ?
CCOc1ccc(C(=O)Nc2ccccc2N2CCN(C(=O)c3ccccc3)CC2)cc1[N+](=O)[O-] | 12% | -5% | -24 | -11% | 12µM* | 7.3µM*
SMILES | uPA surface inh | HT1080-NT tox | IL-1B inflam inh | HT1080 IDH1KD tx | DT40 TDP1 no CPT | DT40 TDP1 CPT
COc1cc2sc3cc(NCC[C@@H]4CCCN4C)ccc3c(=O)c2cc1OC | -14% | -3% | -60* | -2% | ? | ?
CCOc1ccc(-n2nc3ccc(NC(=O)c4ccc(-c5cccc(Cl)c5)o4)cc3n2)cc1 | . | . | . | . | -13% | 0%
Cc1ccc(C=Nc2ccccc2C#N)s1 | 4% | 8% | -21 | 7% | -3% | 4%
CN1CCc2cc3c(c4c2[C@H]1[C@H](O)c1ccccc1-4)OCO3 | ? | 2% | -62* | -2% | ? | 18µM*
COc1cccc(Nc2nc(-c3ccccc3)c3cc(C)ccc3n2)c1 | . | . | . | . | ? | 7.3µM*
NC(Cc1ccccc1)c1csc(Nc2nccc(C(F)(F)F)n2)n1 (stereo not given) | . | ? | -12 | ? | 21µM* | 16µM*
CC(=O)Nc1ccc(S(=O)(=O)Nc2ccc3c(c2)OCCO3)cc1 | -1% | 1% | 11 | -4% | 7.3µM* | ?
C/C(=N/NC(=O)c1ccncc1)c1ccc(NC(=O)c2ccccc2)cc1 | -18% | 11% | -6 | 14% | -23% | -23%
Cc1nc(SCC(=O)N2CCCc3ccccc32)c2oc3ccccc3c2n1 | 14% | -2% | -8 | 8% | ? | 16µM*
O=C(c1ccco1)N1CCN(C(c2coc3ccc(Cl)cc3c2=O)c2nnnn2C2CCCC2)CC1 (stereo not given) | 1% | 7% | -14 | 12% | ? | ?
COCCN(C(=O)c1ccc(OC2CCN(S(=O)(=O)N(C)C)CC2)cc1)C(C)C | 39% | 1% | 31 | -8% | 13µM* | ?
O=S(=O)(c1ccc(NC(=S)NN=Cc2ccccc2O)cc1)N1CCCCC1 | -13% | -11% | ? | ? | 5.8µM* | 4.6µM*
Fc1ccc2nc(Nc3nc4c(F)cc(F)cc4s3)sc2c1 | 4% | -7% | -61* | -7% | 15µM* | 16µM*
Cc1ccn2c(C(C)O)nnc2c1 (stereo not given) | . | -1% | 16 | 0% | -11% | 1%
Cc1ccc(S(=O)(=O)N2CCC(=O)N(C(COCc3cccc(C(F)(F)F)c3)C(C)C)CC2)cc1 (stereo not given) | -21% | -14% | -5 | -28% | 21µM* | 16µM*
COC(=O)c1cc(S(=O)(=O)N2CCN(c3ccccc3F)CC2)c[nH]1 | -9% | -1% | 26 | -22% | ? | ?
S=C(Nc1ccc2nsnc2c1)N1CCCCC1 | -3% | ? | -64* | ? | -26% | 11%
COc1cccc(C(=O)COc2cccc(NC(=O)c3cccc([N+](=O)[O-])c3)c2)c1 | -2% | -18% | ? | -19% | 16µM* | ?

Bioassay records (PubChem BioAssay)
